Source: PubChem BioAssay
Compounds with a hit are over-represented: about 2.6% of the library has one in this group of screens.
Cruzain inh Det: blocks cruzain activity in presence of Triton detergent; AID 1478; hit rate 0.43% among 200,000; purified cruzain, Z-FR-AMC fluorescence, 0.01% Triton; P25779; Potency, µM, inactives show max response, negative = inhibition, most hits filed as inhibitors;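 note: plate controls were neutral wells for no effect and buffer without enzyme for full effect; nearly all actives have a fitted effect of over 40% in size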
Target sequence (P25779 123-467 limits assumed): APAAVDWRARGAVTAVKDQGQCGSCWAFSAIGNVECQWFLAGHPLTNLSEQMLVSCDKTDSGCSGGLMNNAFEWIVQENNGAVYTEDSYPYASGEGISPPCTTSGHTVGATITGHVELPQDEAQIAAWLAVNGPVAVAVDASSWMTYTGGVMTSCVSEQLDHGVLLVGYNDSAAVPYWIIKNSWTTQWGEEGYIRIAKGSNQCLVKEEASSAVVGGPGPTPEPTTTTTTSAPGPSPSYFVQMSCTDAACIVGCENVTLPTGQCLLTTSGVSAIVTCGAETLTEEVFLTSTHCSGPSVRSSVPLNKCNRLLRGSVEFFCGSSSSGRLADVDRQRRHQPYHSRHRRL
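Purified cruzain (1.5 nM final) was preincubated with compounds for 15 min at room temperature in 100 mM sodium acetate pH 5.5, 5 mM DTT, 0.01% Triton X-100. Reaction started with 2 uM Z-FR-AMC; AMC fluorescence change over 60 s gave activity.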
Cruzain inh noDet: blocks cruzain activity in detergent-free assay | P25779 | purified cruzain, Z-FR-AMC fluorescence, no detergent | Potency, µM, inactives show max response, negative = inhibition, most hits filed as inhibitors | hit rate 2.3% among 200,000 | AID 1476;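 note: plate controls were enzyme without inhibitor for no effect and buffer without enzyme for full effect; nearly all actives have a fitted effect of over 40% in size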
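Detergent-free condition (0.00005% Triton X-100) in acetate buffer pH 5.5 with DTT. 1.5 nM enzyme and compound were pre-mixed 15 min, then 2 uM Z-FR-AMC substrate added; reaction progress from fluorescence change between first and third reads (60 s).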
* hit, by the source's call; ? = inconclusive; nt = no result given; ! = not confirmed by another sample. Calls come from the whole dose curve; as a rule, active = well fitted curve in the direction sought with a large enough effect; inconclusive = small, poorly fitted or top-dose-only effect, or another doubt; inactive = no such curve, though single readings can be large; an effect the other way counts as inactive or inconclusive. Potency is the fitted concentration of half-maximal effect.

SMILES	Cruzain inh Det	Cruzain inh noDet
CC(C)C(C(=O)Nc1nccs1)c1ccccc1 (configuration not stated)	0.8%	6.6%
Cc1cccc(CCn2c(=O)c3ccccc3n(Cc3ccccc3C)c2=O)c1	-0.8%	1.9%
CC(Oc1ccc(Cl)cc1Cl)C(=O)Nc1ccc(S(=O)(=O)Nc2cnc3ccccc3n2)cc1 (configuration not stated)	22.4µM*	-1.6%
C[C@@]1(C(=O)O)CCC[C@@H]1C(=O)O	1.9%	10.7%
COc1ccc(NC(=O)CCCn2c(=O)c3cccn3c3ccccc32)c(OC)c1	-3.0%	?
Cc1ccc(-n2c3c(cc(C(=O)Nc4ccccc4C(N)=O)c2=O)C(=O)CC(C)(C)C3)cc1	-5.4%	-2.3%
CCN(CC)S(=O)(=O)c1cccc(NC(=O)C2SC(=Nc3ccc(C)cc3C)C(C(=O)NC(C)COC)=C2N)c1 (configuration not stated)	1.3%	-11.2%
Oc1ccccc1C1=Nc2nc3ccccc3n2C(c2ccccc2)C1 (configuration not stated)	-4.7%	25.1µM*
COc1ccc2c(c1)O[C@@H](c1ccc3c(c1)OCO3)[C@H](O)C2=O	1.0%	-12.6%
O=C(Nc1ccc(F)cc1Cl)n1ncc2cc(Cl)ccc21	-8.9%	-3.9%
Cc1ccc(C(=O)c2no[n+]([O-])c2C(=O)c2ccc(C)cc2)cc1	?	25.1µM*
COc1ccc(C(=O)Nc2nnc(SCc3cc(=O)n4cc(Cl)ccc4n3)s2)cc1	3.2%	-3.8%
CN(C)c1ccc(CNC(=O)c2sc3ncccc3c2-n2cccc2)cc1	-0.6%	11.5%
CCOc1ccc(-c2c(C)nn3c(C)c(C(=O)NCc4ccc(Cl)cc4)cnc23)cc1OCC	10.4%	-17.5%
Cc1nc(NC(=O)/C=C/c2ccccc2)sc1C(=O)Nc1ccccc1	2.6%	-18.6%
Cc1ccc(NC(=O)Cn2c(SCc3cccc(F)c3)nc3ccncc32)c(C)c1	-22.5%	-3.3%
Oc1ccccc1C1Nc2cccc3cccc(c23)N1	-9.8%	-19.4%
Nc1nc(-c2ccc3ccccc3c2)cc(-c2cc(-c3ccc4ccccc4c3)nc(N)n2)n1	-1.9%	-4.5%
O=C(Nc1ccc(Cn2cccn2)cc1)c1ccc(COc2cccc(Br)c2)cc1	-3.7%	-13.2%
CCC(C)c1ccc2oc(-c3ccc(NC(=O)c4ncn[nH]4)cc3)nc2c1 (configuration not stated)	-10.3%	3.98µM*
CCCCOc1ccc(NC(=O)C(=O)NCCC2=CCCCC2)cc1	2.9%	10µM*
O=C(Nc1ccc(Cl)c(C(F)(F)F)c1)c1ccc2c(c1)CCN2S(=O)(=O)c1ccccc1	-0.2%	25.1µM*
CCCCCOc1ccc(NC(=O)Cc2csc(C)n2)cc1	-2.7%	1.2%
Cc1cc(C)n(CC(O)Cn2c3ccccc3c3ccccc32)c(=O)n1 (configuration not stated)	0.7%	?
COc1cc(OC)cc(C(=O)Nc2ccc(-c3nc4cc(C(C)C)ccc4o3)cc2)c1	-1.9%	12.6µM*
SMILES	Cruzain inh Det	Cruzain inh noDet
CCCNC(=O)c1cc2c3ccccc3n(C)c2s1	-17.9%	-2.5%
COc1cccc(C(=O)Nc2ccc(-n3nncc3-c3ccccc3)cc2)c1	2.1%	-5.0%
CCN1C(=O)c2ccccc2S(=O)c2ccc(C(=O)N3CCN(c4cc(Cl)ccc4C)CC3)cc21 (configuration not stated)	-1.1%	-10.3%
Cc1ccccc1NC(=O)c1cc(C(=O)c2cc(Cl)ccc2O)cn(-c2ccccc2C)c1=O	-3.7%	7.94µM*
CCOC(=O)c1c(NC(=O)CN2C(=O)NC3(CCCCCC3)C2=O)sc(C)c1-c1ccc(C)cc1	-4.4%	?
Cc1ccc(CN(C(=O)Nc2cccc(Cl)c2)c2ccccn2)cc1	-6.6%	-15.6%
O=C(CNC(=O)c1ccco1)OCC(=O)c1ccc2c(c1)CCCC2	-9.9%	-0.5%
CC1=C(C(=O)NCc2ccc(C)cc2)C2(CCCCC2)OC1=O	0.7%	-16.5%
c1coc(CN2CN=C(Nc3nc4ccccc4s3)NC2)c1	?	12.6µM*
COc1ccc(-c2cc(=O)oc3cc(OC(=O)C4CCCCC4)c(Cl)cc23)cc1	-5.3%	6.31µM*
COCCN(CCOC)S(=O)(=O)c1ccc(C(=O)Nc2nc(C)c(C(C)=O)s2)cc1	-9.1%	21.1%
CC(C)Cn1c(=O)c2ccccc2n2c(CCC(=O)NC(C)c3ccccc3)nnc12 (configuration not stated)	0.1%	-1.0%
CCNc1ncc2nc(-c3cccs3)c(=O)n(CCC#N)c2n1	-6.8%	-3.8%
O=C(NCCC1=CCCCC1)c1ccc2c(c1)N(Cc1ccc(Cl)cc1)C(=O)c1ccccc1S2(=O)=O	-1.3%	31.6µM*
O=C(CN1C(=O)COc2ccc(Cl)cc21)Nc1ccc(F)cc1	-5.1%	1.9%
COc1ccc(NC(=O)c2ccc(CNc3c(NC4CCCCC4)c(=O)c3=O)cc2)c(OC)c1	0.0%	?
CC1CCCN(c2ccc(/C=C(\C#N)c3nn(-c4ccccc4)c(N)c3C#N)cc2[N+](=O)[O-])C1 (configuration not stated)	-4.3%	-29.0%
O=C(CSc1nc2ccccc2s1)N1c2ccccc2Sc2ccccc21	2.2%	15.8µM*
Cc1ccc2nc(C3CCCN(C(=O)NCc4ccccc4)C3)[nH]c2c1 (configuration not stated)	?	6.31µM*
O=C(CSc1nc2ccccc2[nH]1)Nc1ccccc1F	-9.4%	-26.7%
CCOC(=O)[C@H](CCc1ccccc1)N[C@@H](C)C(=O)N1[C@H](C(=O)O)C[C@H]2CCC[C@@H]21	-3.3%	-9.7%
CC(C)c1ccc2oc(-c3ccc(NC(=O)c4ncn[nH]4)cc3)nc2c1	-7.6%	12.6µM*
COc1cccc(NC(=O)c2c(C)oc3nc(C)nc(N4CCCC4)c23)c1	-1.2%	14.8%
COc1cc2c(cc1O)CC1c3c(cc(O)c(OC)c3-2)CCN1C (configuration not stated)	-3.5%	31.6µM*!
CCCCNC(=O)C1=C(N)C(C(=O)Nc2ccc(C)c(S(=O)(=O)N3CCCCC3)c2)SC1=Nc1ccc(C)cc1C (configuration not stated)	7.1%	7.94µM*
SMILES	Cruzain inh Det	Cruzain inh noDet
COc1ccc(CCNC(=O)c2c(C)oc3nc(C)nc(N4CCOCC4)c23)cc1OC	-1.8%	-5.5%
COc1ccc(C)cc1N(C(=O)c1ccccc1F)c1nc2ccccc2s1	-5.2%	1.58µM*
COc1cc(OC)c(Nc2ncnc3onc(-c4cccc(Cl)c4)c23)cc1Cl	-1.1%	-6.5%
COc1cc2c(cc1O)C[C@H]1c3c(cc(OC)c(O)c3-2)CCN1C	-3.9%	0.1%
CCOc1ccccc1C(=O)NCC(=O)OCC(=O)c1ccc2c(c1)OCCO2	25.1µM*	?
O=C1N=C(c2ccccc2)S/C1=C\c1cccs1	-22.8%	20µM*
